`Cn1ccc2ncnc(Oc3ccc(NC(=O)Nc4cccnc4)c(Cl)c3)c21` was tested, and the Kd (CSF1R) was 290 nM.
In the case of `CCc1nc(-c2cccc(C)c2)c(-c2ccnc(NC(=O)c3ccccc3)c2)s1`, the Kd (CSNK1A1) is reported as 1400 nM, the Kd (CSNK1D) is reported as 690 nM and the Kd (CSNK1E) is reported as 880 nM.
In the case of `Nc1nc(-c2cccnc2)c(-c2ccnc3ccccc23)s1` [GW684083], the Kd (CLK3) is reported as over 10000 nM.
Work on `CSc1nn2c(=O)cc(N3CCOCC3)nc2n1Cc1cccc(Cl)c1Cl` [GSK2347225] yielded a Kd (CLK3) of over 10000 nM and a Kd (CSNK1E) of over 10000 nM.
In the case of `COc1cc2c(Nc3cccc(NC(=O)c4ccccc4)c3)ncnc2cc1OCCCN1CCOCC1` [GSK223810], the Kd (CSF1R) is reported as 420 nM.
`CC(C)N1CCC(n2cnc(-c3ccc(F)cc3)c2-c2ccnc(N)n2)CC1` [SB-223132] gave a Kd (CSNK1A1) of 59 nM, a Kd (CSNK1D) of 39 nM and a Kd (CSNK1E) of 230 nM.
In the case of `CNc1nccc(-c2c(-c3ccc(F)cc3)ncn2C2CCN(C)CC2)n1` [SB-222903], the Kd (CSNK1A1) is reported as 24 nM, the Kd (CSNK1D) is reported as 5.7 nM and the Kd (CSNK1E) is reported as 17 nM.
`Nc1nccc2scc(-c3ccc4c(c3)CCN4C(=O)Cc3cc(F)ccc3F)c12` [GSK2587663] showed a Kd (CLK3) of over 10000 nM.
`Fc1ccc(-c2ncn(CCCNCc3ccccc3)c2-c2ccncc2)cc1` showed a Kd (CSNK1A1) of 210 nM, a Kd (CSNK1D) of 47 nM and a Kd (CSNK1E) of 130 nM.
With `Cc1ccc(NC(=O)c2cccc(C#N)c2)cc1-c1ccc(C(=O)Nc2ccncc2)cc1` [GSK1398463] the Kd (CSF1R) was 780 nM.
`COc1ccc(NC(=O)c2ccc(-c3cc(-c4nnc(C)o4)ccc3C)cc2)cc1` [GW595885] gave a Kd (CLK3) of over 10000 nM.
`Nc1nc(-c2ccccn2)c(-c2ccnc3ccccc23)s1` [GW548057] showed a Kd (CSNK1A1) of 1200 nM and a Kd (CSNK1D) of 1800 nM.
In the case of `O=C(NCCCN1CCCC1=O)c1cnc(NCc2cc(Cl)ccc2Cl)nc1NC1CCNCC1`, the Kd (CSF1R) is reported as over 10000 nM and the Kd (CSNK1E) is reported as 230 nM.
In the case of `Cc1ccc(C)c(NC(=O)NCCNc2ccnc(Nc3ccc(F)cc3)n2)c1` [GSK1379878], the Kd (CSK) is reported as over 10000 nM.
For `COc1ccc(Nc2nccc(N3CCC(NC(=O)Nc4ccc5c(c4)OCO5)C3)n2)cc1` (centres unmarked) [GSK1379745], the Kd (CSNK1D) was over 10000 nM.
`c1ccc(-c2ccc3c(-c4ccnc(Nc5ccc6c(c5)OCCO6)n4)cnn3n2)cc1` [GW818941] gave a Kd (CSK) of over 10000 nM.
Work on `O=C(Nc1ccccc1F)NC1CCN(c2ccnc(Nc3ccc(F)cc3)n2)C1` (centres unmarked) [GSK1379722] yielded a Kd (CSNK1G2) of over 10000 nM.
With `Nc1nc(-c2ccc3c(N)n[nH]c3c2)cc(N2CCC[C@@H](C(=O)Nc3ccccc3)C2)n1.O=C(O)C(F)(F)F.O=C(O)C(F)(F)F` [GSK2288359] the Kd (CSNK1G2) was over 10000 nM.
Work on `CN1CCC(n2cnc(-c3ccc(F)cc3)c2-c2ccnc(NC3CCNCC3)n2)CC1` [SB-229482] yielded a Kd (CSNK1A1) of 160 nM, a Kd (CSNK1D) of 89 nM and a Kd (CSNK1E) of 210 nM.
With `COc1ccc(NC(=O)Nc2ccc(C)c(-c3ccc(C(=O)Nc4ccncc4)cc3)c2)cc1` [GSK1398475] the Kd (CSF1R) was 1800 nM.
`FC(F)(F)c1cc(Nc2nccc(-c3c(-c4ccc(Cl)cc4)nn4ncccc34)n2)ccc1Cl` [GW829351] gave a Kd (CSNK1D) of 2200 nM.
In the case of `CN1c2ccc(-c3ccc(C(=O)NCCO)cc3)cc2-c2[nH]ncc2S1(=O)=O`, the Kd (CLK2) is reported as 700 nM.
`COC(=O)c1c(-c2ccccc2)c2cc(Cl)ccc2c(=O)n1Cc1ccc(S(C)(=O)=O)cc1` was tested, and the Kd (CSNK1G1) was over 10000 nM.
With `CSc1ccc(NC2=C(c3ccccc3Cl)C(=O)NC2=O)cc1` [SB-342411] the Kd (CLK2) was 460 nM.
Work on `Fc1cccc(COc2ccc(Nc3ncnc4sc(-c5ccc[nH]5)cc34)cc2Cl)c1` [GW707818] yielded a Kd (CLK4) of over 10000 nM.

Source: article PMC5540273 (PLoS ONE, 2017)
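Note: kd values determined as follow-up on hits from a single-replicate KINOMEscan panel screen.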
